NPR1 antag – blocks ANP-stimulated signaling of human Npr1 receptor. HEK293 hNpr1 GloSensor cGMP, ANP-stimulated luminescence. Potency, µM (highest dose often 46.3 µM), for inactives: at the highest dose activity change, negative = inhibition, hits mostly inhibitors. AID 1347048. actives 1.6% (n = 76,000); calls by dose curve; further: nearly all actives have a fitted effect of over 60% in size
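HEK293 cells stably expressing human Npr1 and cGMP GloSensor pGS-40F, loaded 2 h with 2% GloSensor reagent, given compound 30 min at room temperature. Luminescence read before and 20 min after 0.1 nM hNppA.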
3T3 cytotox – cytotoxic compounds in NIH 3T3 cells. Potency, µM (titrated, usually from 96.7 µM), without a hit: at the highest dose activity change, negative = cytotoxicity, most hits filed as inhibitors. NIH 3T3 viability, CellTiter-Glo ATP luminescence, 48-72 h. actives 4.3% (n = 94,000); further: nearly all actives have a fitted effect of over 55% in size
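Cytotoxicity is measured as loss of cellular ATP: NIH 3T3 cells (400/well) are exposed to compound for 48 or 72 hr at 37 °C, then CellTiter-Glo luminescence is imaged after 10 min at room temperature.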
Luciferase inh – blocks purified firefly luciferase enzyme activity; P08659; purified P. pyralis luciferase, luminescence, biochemical; Potency, µM (top dose mostly 115 µM), actives largely listed as inhibitors; actives 2.5% (n = 76,000); AID 1347043; further: nearly all actives have a fitted effect of over 65% in size
Target sequence (P08659 whole entry, looked up): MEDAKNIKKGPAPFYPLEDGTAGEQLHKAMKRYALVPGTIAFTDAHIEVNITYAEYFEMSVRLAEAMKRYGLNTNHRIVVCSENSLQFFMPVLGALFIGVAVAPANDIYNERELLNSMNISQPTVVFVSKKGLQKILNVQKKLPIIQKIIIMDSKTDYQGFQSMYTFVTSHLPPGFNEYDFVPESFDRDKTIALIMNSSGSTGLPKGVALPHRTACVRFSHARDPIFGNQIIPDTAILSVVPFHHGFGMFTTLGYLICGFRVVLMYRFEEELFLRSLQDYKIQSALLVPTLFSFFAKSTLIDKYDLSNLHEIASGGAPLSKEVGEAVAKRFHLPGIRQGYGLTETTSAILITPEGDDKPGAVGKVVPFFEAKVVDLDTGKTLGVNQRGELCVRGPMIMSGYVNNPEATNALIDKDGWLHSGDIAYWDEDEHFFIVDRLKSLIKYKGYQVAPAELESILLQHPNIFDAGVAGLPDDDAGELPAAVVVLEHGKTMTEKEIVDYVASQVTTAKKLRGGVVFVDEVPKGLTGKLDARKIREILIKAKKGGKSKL
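Luminescence read by CCD imager after adding enzyme (10nM final) to wells holding compound, titrated in qHTS. Substrates 10uM each D-luciferin and ATP; buffer 50mM Tris acetate pH 7.5, 10mM Mg acetate, Tween-20, BSA.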
HEK293 tox – HEK 293 cell cytotoxicity | HEK 293 viability, ATP luminescence (CellTiter-Glo), 48-72 h | actives 6.6% (n = 94,000) | AID 1345083 | Potency, µM (series often up to 115 µM), without a hit: at the highest dose activity change, negative = cytotoxicity, most hits filed as inhibitors; further: nearly all actives have a fitted effect of over 60% in size
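CellTiter-Glo luminescence (cellular ATP) was read after 48 or 72 hr of compound exposure at 37 degree Celsius. Cells were HEK 293 plated at 250 cells/well.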
GPT2 inh – GPT2 alanine aminotransferase inhibition | Q8TD30 | Potency, µM (series often up to 57.7 µM), for inactives: at the highest dose activity change, negative = inhibition, actives largely listed as inhibitors | actives 0.25% (n = 100,000) | Recombinant GPT2, coupled pyruvate oxidase/HRP Amplex Red fluorescence; further: nearly all actives have a fitted effect of over 60% in size
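Recombinant GPT2 (10ng/uL) with 250uM a-KG and 2mM L-alanine, 30 min at room temperature, in HEPES pH 7.5 buffer. Pyruvate detected by pyruvate oxidase/HRP/Amplex Red fluorescence after 30 min in the dark; AOA (50uM) as positive control.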
* hit, by the source's call; i = inactive; ? = inconclusive; . = no result shown; ! = not confirmed by another sample; [ ] = dose if it differs, or a comment. This is a sample that favours compounds with a hit; in the whole collection about 10% have one here. Unless noted, the call rests on the fitted dose curve; in most records, active means well fitted curve in the direction sought with a large enough effect; inconclusive means small, poorly fitted or top-dose-only effect, or another doubt; inactive means no such curve, though single readings can be large; an effect the other way counts as inactive or inconclusive. On the % scale 0 is the no-effect control and ±100 the full control effect; potency means the concentration at half of the fitted maximal effect.

SMILES	NPR1 antag	3T3 cytotox	Luciferase inh	HEK293 tox	GPT2 inh
Cc1c[nH]c2nccc(Oc3c(F)cc(Nc4cc(Cl)nc(N)n4)cc3F)c12	.	.	.	.	3%
Cc1cc(F)ccc1OC1CN(C(=O)c2ccccn2)C1	-2%[70.6 µM]	?	50µM*	?	?
COc1cccc(-c2nn(-c3ccccc3)c(OC(C)=O)c2-c2ccc(NC(=O)C3CCCC3)cc2)c1	-17%	?	i	?	7.1µM*
O=C(NCC1Cn2cccc2CN1Cc1ccccc1)c1cncc(Br)c1 (centres undefined)	4%	?	i	89µM*	-22%
COc1ccc(CCN(Cc2ccccc2F)CC2(O)CCCNC2)cc1 (centres undefined)	-25%	25µM*	i	25µM*	-13%
Cc1cccc(N2CCN(C(=O)c3ccc4c(c3)N(C(=O)c3ccccc3)CC4)CC2)c1C	-23%	32µM*	i	28µM*	1%
COc1cc(/C=C(\C#N)C(=O)Nc2nnc(C(F)(F)F)s2)ccc1OCc1ccc(C(F)(F)F)cc1C(F)(F)F	.	.	.	.	1%
NC(=O)c1ccc(-c2nc3c([nH]2)CN(c2ncnc4ccsc24)CC3)cc1	-16%	-10%	i	32µM*	-2%
C[C@@H]1C(=O)O[C@H]2[C@H]1CC[C@@]1(C)Cc3sc(Nc4ccc(O)cc4)nc3[C@@H](C)[C@H]21	?	63µM*	?	35µM*	?
CS(=O)(=O)N1CCC(C2CCN(C(=O)c3cc(Cl)ccc3F)C2)CC1 (centres undefined)	4%	-14%	i	-6%	1%
Clc1cccc(-c2ccc(CNc3ncncn3)o2)c1	?	?	?	32µM*	-22%[11.5 µM]
O=C(NCCc1ccc(Cl)cc1)C1CCN(Cc2ccccc2-c2ccccc2F)CC1	.	?	.	32µM*	.
O=C(NCC1Cn2cccc2C(=O)N1Cc1cccnc1)c1n[nH]c(=O)c2ccccc12 (centres undefined)	-2%	40µM*	i	-3%	i
Cc1cc(Br)ccc1NC(=O)C[C@H]1NC(=O)c2ccccc2NC1=O	-8%	20µM*	i	?	-4%
NC1(C(=O)NCc2nc(-c3cccc(F)c3)c(-c3ccccn3)[nH]2)CCC1	-10%	-1%	i	-9%	?
CC(=O)c1ccc(NC(=O)O[C@@H]2CO[C@H]3[C@@H]2OC[C@@H]3NC(=O)COc2ccccc2)cc1	-13%[70.6 µM]	?	i	?	-12%[88.5 µM]
CCCCn1c(=O)c(C(=O)N2CCCC2C)nc2cccnc21 (centres undefined)	.	-21%[138 µM]	.	-1%[172 µM]	i
COCCN1Cc2nc(Nc3ccccc3F)ccc2OCC1=O	2%[70.6 µM]	-16%[138 µM]	i	?	-5%[88.5 µM]
COc1ccc(NC(=O)c2ccc(CN3C(=O)NC4(CCOCC4)C3=O)cc2)cc1	-24%	-9%	28µM*	-24%	-1%
CN(C)c1cccc(-c2cnc(Nc3cncnc3)c3c2CCO3)c1	-18%[70.6 µM]	?	i	?	1%[88.5 µM]
COc1ccc(CN2Cc3[nH]nc(-c4ccc(C(=O)N5CCOCC5)cc4)c3CC2=O)cc1	-7%	-24%	i	79µM*	-13%
Fc1ccc(Cc2noc(-c3nc(-c4ccccc4)no3)n2)cc1	-4%	-5%	?	0%	-9%
CCCCS(=O)(=O)N1CCCC(c2[nH]ccc2C(=O)NC)C1 (centres undefined)	9%	i	i	i	i
Cc1nc(C)c(C(=O)N2CCC[C@H](n3c(=O)n(Cc4ccccc4)c4cccnc43)C2)s1	-8%	-14%	i	40µM*	i
CC(C)N1CCN(C(=O)CCC[C@@H]2[C@H]3CCCN4CCC[C@@H](CN2C(=O)c2ccccc2)[C@@H]34)CC1	-12%	-26%	i	-18%	i
SMILES	NPR1 antag	3T3 cytotox	Luciferase inh	HEK293 tox	GPT2 inh
CC(C)NC(=O)c1ccccc1OCC1CCCN(Cc2nccs2)C1 (centres undefined)	-7%	?	i	?	i
COc1cccc(C(=O)N(C)Cc2ccc(-c3ccccc3)cc2)c1	6%[70.6 µM]	?	i	71µM*	-2%[88.5 µM]
O=C(CCC1CCCN(S(=O)(=O)c2cccc(F)c2)C1)NCC1CC1 (centres undefined)	-30%	-24%	i	-31%	?
O=C(NCCCc1ccccc1)c1n[nH]c2c1CN(C(=O)c1ccc(F)c(F)c1)CC2	.	35µM*	.	?	5%
CN(C)C(=O)c1ccc(-c2ncc3c(n2)OCCN(Cc2ccccc2)C3=O)cc1	1%[70.6 µM]	-21%[138 µM]	i	?	?
O=C(NCCn1cccc1-c1nc(-c2ccc3c(c2)OCO3)no1)C1(c2ccccc2)CC1	-14%	?	20µM*	45µM*	i
CC1CCC2(CC1)NC(=O)N(CC(=O)NCc1ccccc1F)C2=O (centres undefined)	1%	-40%	i	-16%	1%
O=C(Nc1ccc2c(N3CCCCC3)ncnc2c1)c1ccsc1	-17%	?	?	?	?
CN(Cc1cccnc1)Cc1nc(C2(O)CCN(C(=O)c3cccc(F)c3)CC2)cs1	0%	1%	i	-2%	4%
CCOc1cccc(CN2CCCC(COc3ccccc3C(=O)NC(C)C)C2)c1 (centres undefined)	1%	?	i	45µM*	-16%
CC1CCN(c2ccc(CNC(=O)C3(C)CCCCC(=O)N3)cc2)CC1 (centres undefined)	.	-24%	.	?	i
CCOc1ccc2c(n1)CCN(C(=O)C1CCC1)C2	3%	-16%	i	-4%	i
CCN1c2cc(C(=O)NCc3ccc(OC)c(OC)c3)ccc2C(=O)N2CCCCCC21 (centres undefined)	-10%	?	i	45µM*	i
CN(C)CCN(C)C(=O)c1ccc(-c2ncc3cnc(-c4cccc(F)c4)cn23)cc1	-6%[70.6 µM]	45µM*	i	50µM*	?
CNC(=O)CCn1ncc2cc(OC3CCc4cccc(-c5ccc(F)cc5)c43)ccc21 (centres undefined)	-19%[70.6 µM]	?	i	63µM*	?
Clc1ccc(NCCN2CCCC2)cc1	.	-4%[174 µM]	.	-24%[230 µM]	4%[88.5 µM]
CN1C[C@@H](NC(=O)c2cnccn2)C[C@H]1c1nc(-c2ccc(OC(F)(F)F)cc2)no1	-18%[70.6 µM]	?	i	89µM*	?
CC(C)CCNC(=O)c1cnc2c(c1)N(C(=O)Cc1ccc(C(C)C)cc1)CCC2	-23%[70.6 µM]	100µM*	i	100µM*	i
CC(C)N1CCC[C@H]1c1nc(-c2ccc(N3CCN(C)CC3)nc2)no1	5%[70.6 µM]	-1%[138 µM]	i	-13%[172 µM]	-9%[88.5 µM]
CCNc1ncc(C(=O)NC(C)c2cnn(-c3ccccc3C)c2C)cn1 (centres undefined)	-24%	-20%	i	-18%	4%
COc1ccccc1-c1ccc(CN2CCCCC2C(=O)NCc2ccccc2F)cc1 (centres undefined)	.	?	.	40µM*	.
OCc1cccc(-c2ccc3ncc(Nc4ccccc4Cl)n3n2)c1	-20%[70.6 µM]	?	22µM*	89µM*	-26%[88.5 µM]

Bioassay records from PubChem BioAssay.
